Drawing on PubChem BioAssay AID2540 (Sanford-Burnham Center for Chemical Genomics, 2010), this text covers inhibition for 92 compounds.

Out of some 330,000 compounds screened, about 4,100 (1.2%) were called active. This is one part of a sample in which actives are shown more often than they occur. No stated cut-off is given here; in the data, active means inhibition above about 50%; inactive means the rest.

Sentrin-specific protease 8 (Homo sapiens), sequence (Q96LD8 whole entry, looked up): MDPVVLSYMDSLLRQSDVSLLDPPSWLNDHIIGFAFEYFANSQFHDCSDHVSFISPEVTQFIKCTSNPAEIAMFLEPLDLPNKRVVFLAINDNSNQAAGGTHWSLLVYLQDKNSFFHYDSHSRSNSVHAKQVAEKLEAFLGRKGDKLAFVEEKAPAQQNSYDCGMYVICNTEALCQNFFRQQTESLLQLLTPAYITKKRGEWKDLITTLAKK

This assay addresses Sentrin-specific protease 8 (Homo sapiens) (UniProt Q96LD8). Put plainly: SENP8 protease inhibitors, primary screen, biochemical, luminescence (AID 2540). Conditions: purified SENP8, Z-RLRGG-aminoluciferin cleavage, at 10 µM, hits give high values.
As for `CN1CCN(c2ncc3c(n2)CC(c2ccccc2F)CC3=O)CC1` (configuration not stated), the inhibition is -5.2% (inactive). The value for `CCOc1ccc(S(=O)(=O)N2CCC(C(=O)NCC(=O)Nc3cccc(Cl)c3C)CC2)cc1` was 3.22% (inactive); that for `CC(=O)c1ccc(OCCCC(=O)Nc2ccc(C)c(S(=O)(=O)N3CCOCC3)c2)cc1` was 8.63% (inactive); that for `CN1CCC(N(C)S(=O)(=O)c2ccc(NC(=O)c3cccc(C#N)c3)cc2)CC1` was -1.55% (inactive). The value for `O=C(COC(=O)c1ccc(O)cc1O)NNC(=O)c1cccs1` was -4.38% (inactive); that for `COc1ccc(NS(=O)(=O)c2cc(C(=O)Nc3ccccc3C(=O)O)ccc2C)cc1` was -12.1% (inactive). Regarding `CCc1ccc2nc(Nc3ncc(C(C)=O)c(C)n3)nc(C)c2c1`, the inhibition is -7.29% (inactive). The value for `COc1ccccc1OC(C)C(=O)Nc1ccc(S(=O)(=O)Nc2nccs2)cc1` (configuration not stated) was -3.08% (inactive).

On to `O=C(Nc1ccccc1C(=O)N1CCOCC1)c1ccc(CSc2ccccc2)cc1`, for which the inhibition was -3.32% (inactive).

For `Cc1cnc(NC(=O)c2ccccn2)s1`, the inhibition is 66.9% (active). As for `CCCn1c(SCC(=O)c2ccc3c(c2)OCCO3)nnc1C(C)C`, the inhibition is 1.93% (inactive).

For the compound `CCc1ccc(NC(=O)CCNS(=O)(=O)c2cccs2)cc1`, the inhibition is -0.839% (inactive). For `Cc1c(O)c(C)c2c(c1O)C(=O)C[C@@H](c1ccccc1)O2`, the inhibition is 6.05% (inactive). For `Cc1ccn2cc(C(=O)NC3CCN(Cc4ccccc4)CC3)nc2c1` the value was 3.06% (inactive); for `Cc1cc(=O)[nH]c(N/N=C/c2ccc3c(c2)OCCO3)n1`, -1.24% (inactive). Consider `CC(C)(C)NC(=O)CN(Cc1cccs1)C(=O)CNS(=O)(=O)c1ccccc1`, for which the inhibition is 2.68% (inactive).

On to `Cc1ccc(NC(=O)c2sccc2C)cc1[N+](=O)[O-]`, for which the inhibition was 3.23% (inactive). As for `CCC1(CC)NC(=O)N(Cc2nc3ccccc3s2)C1=O`, the inhibition is -5% (inactive).

For the compound `COC(=O)C1=CN(c2ccc(F)c(F)c2)C=C(C(=O)OC)C1c1ccc([N+](=O)[O-])cc1`, the inhibition is -9.67% (inactive). For the compound `O=C(COC(=O)c1ccc2c(c1)OCCO2)NCc1ccccc1Cl`, the inhibition is -14.4% (inactive).

Consider `Nc1ccc2nn(-c3ccc(Cl)cc3)nc2c1`, for which the inhibition was 86.7% (active).

Turning to `N/C(=N\OC(=O)CC1CCCCC1)c1ccccc1`, the inhibition was 18.2% (inactive). For `COc1cc(C#Cc2ccc3cc(CCCO)oc(=O)c3c2)cc(OC)c1` the value was 69.6% (active).

`CC(=O)c1cc2c(cc1NC(=O)CN1CCCCCC1)OCO2`: the inhibition is 6.92% (inactive). Regarding `O=[N+]([O-])c1ccc2c(c1)Nc1nc3ccccc3nc1N2`, the inhibition was -4.07% (inactive).

Take `Cc1cccc2cc3c(N)c(C(=O)N4CCCc5ccccc54)sc3nc12`: the inhibition was -4.99% (inactive).

Turning to `CC(OC(=O)c1ccc(NS(=O)(=O)c2ccc3[nH]c(=O)[nH]c3c2)cc1)C(=O)Nc1cccc(Cl)c1Cl` (configuration not stated), the inhibition was -9.53% (inactive). Take `COc1ccc(CNC(=O)COC(=O)c2c(C)nn(-c3ccccc3)c2C)cc1OC`: the inhibition was -2.1% (inactive). The value for `COC(=O)c1c(NC(=O)c2ccccc2F)sc2c1C(C(=O)OC)CC2` (configuration not stated) was -3.54% (inactive); that for `CCN(CC)C(=O)CC1(c2ccccc2OC)CCOC(C(C)C)C1` (configuration not stated) was -10.8% (inactive); that for `CCN(C(=O)COc1cccnc1[N+](=O)[O-])C1CCS(=O)(=O)C1` (configuration not stated) was 1.37% (inactive). In the case of `O=C1/C(=C/c2cccs2)CCc2ccccc21`, the inhibition was 96.5% (active). With `CCN(CC)CCOc1ccc2c(c1)C(=NNC(=O)c1ccccn1)c1cc(OCCN(CC)CC)ccc1-2`, the inhibition is -1.52% (inactive). Take `Cn1cccc1C(=O)OCC(=O)NCCc1ccccc1`: the inhibition was -2.12% (inactive).

With `O=C(N/N=C/c1sc(N2CCCCC2)nc1-c1cccs1)c1cccnc1`, the inhibition is -8.56% (inactive). `Cc1ccc(-c2cn3cc(C)ccc3n2)cc1`: the inhibition was 84.7% (active). With `O=C(CN1C(=O)NC2(CCOc3ccccc32)C1=O)Nc1cccc([N+](=O)[O-])c1` (configuration not stated), the inhibition was 7.44% (inactive). For `COc1ccc(-c2noc(CNC(=O)C(C)Oc3ccccc3)n2)cc1` (configuration not stated), the inhibition was -0.358% (inactive). Take `Cc1nn(CC(=O)Nc2ccc(F)cc2)c(=O)c2ccccc12`: the inhibition is 1.21% (inactive).

With `COc1ccc(/C=N/OCC(=O)N(Cc2ccccc2)c2ccccc2C(=O)O)cc1`, the inhibition was -0.249% (inactive).

For the compound `COc1ccc(F)cc1C(=O)C1CCCN(C(=O)CCc2ccccn2)C1` (configuration not stated), the inhibition is 29.7% (inactive). As to `CC1CN(S(=O)(=O)c2ccc(C(=O)Nc3sccc3C(N)=O)cc2)CC(C)O1` (configuration not stated), the inhibition is -3.19% (inactive). `O=C(COC(=O)c1cnccn1)Nc1cccc2ccccc12`: the inhibition is 1.04% (inactive). The value for `Cc1cccc(CN2CCC(CNC(=O)Nc3ccc(F)c(Cl)c3)CC2)c1` was -1.33% (inactive); that for `COC(=O)c1ccc(NC(=O)Nc2ccc(C)cc2)cc1` was -16% (inactive); that for `Cc1[nH]n(C)c(=O)c1N=Nc1ccc(S(C)(=O)=O)cc1` was -4.34% (inactive). As to `O=C1c2ccccc2-c2ncnc3c(N4CCOCC4)cc(N4CCOCC4)c1c23`, the inhibition is -2.88% (inactive).

In the case of `O=C(Cc1ccccc1)Nc1cccc(NC(=O)c2ccccc2)c1`, the inhibition is -8.4% (inactive).

Consider `CC(=O)c1ccc(S(=O)(=O)NC2CC(=O)N(c3ccc4c(c3)OCCO4)C2)cc1` (configuration not stated), for which the inhibition is -4.2% (inactive). For `Fc1ccc2nc(Nc3nc4c(s3)CCCC4)sc2c1` the value was 3.05% (inactive). With `O=C(/C=C/c1ccco1)Nc1ccc(Oc2ccccc2)cc1`, the inhibition was 58.9% (active). Regarding `CCN(CC)CCNc1nc(-c2ccc(OC(F)F)cc2)c(C)s1`, the inhibition was -5.12% (inactive). In the case of `Cc1ccc(C)c(-n2c(SCC(=O)O)nc3sc4c(c3c2=O)CCCC4)c1`, the inhibition was -9.61% (inactive).

As for `NC1=NN(c2cccc(C(=O)O)c2)C(=O)C1`, the inhibition was -5.54% (inactive). On to `Cc1ccc(C(=O)O/N=C(\N)c2ccccn2)cc1Cl`, for which the inhibition is 78% (active). Consider `CN(C)C(=O)c1ccc(NC(=O)COC(=O)c2cc3c(s2)CCCCC3)cc1`, for which the inhibition was -5.57% (inactive). For `COc1cccc(-c2nnc(SCCOc3ccc4c(C)cc(=O)oc4c3)o2)c1` the value was 1.03% (inactive). On to `CC(C)CCN1C(=O)c2ccc(C(=O)Nc3cccc(S(N)(=O)=O)c3)cc2C1=O`, for which the inhibition was -8.58% (inactive). Regarding `COc1cc2ccccc2cc1C(=O)Nc1nc(C)c(C(C)=O)s1`, the inhibition is -0.787% (inactive). With `Cc1ccc(/C=C2/SC(=S)N(CCC(=O)NCCCN3CCOCC3)C2=O)cc1`, the inhibition was -1.52% (inactive). With `COc1cc(/C=N/NC(=O)CCc2n[nH]c(=O)[nH]c2=O)ccc1O`, the inhibition is 1.52% (inactive). The value for `Cc1cccc(NC(=O)c2cc(N3C(=O)CCC3=O)ccc2Cl)n1` was -1.19% (inactive). For `COc1ccc(SCCN2CCN(CC(C)C)CCC2=O)cc1`, the inhibition was 5.29% (inactive). Take `O=C(NCCCN1CCCC1=O)C(=O)NCC1OCCN1S(=O)(=O)c1ccc(Br)cc1` (configuration not stated): the inhibition is -0.009% (inactive). In the case of `COc1ccc(C2=NN(c3nc4ccccc4s3)C(=O)C2)cc1`, the inhibition was 10.1% (inactive). `O=C(O)c1ccc(N/N=C/c2ccc3ncccc3c2)cc1`: the inhibition was 97.1% (active). In the case of `O=C1/C(=C/c2cccs2)SC(=S)N1C1CCS(=O)(=O)C1` (configuration not stated), the inhibition was 10.2% (inactive).

Consider `CCN(c1ccccc1)S(=O)(=O)c1cc2c(cc1C)n(C)c(=O)c(=O)n2C`, for which the inhibition is -13.5% (inactive). Take `Cc1ccc(C)c(NC(=O)CSc2nc3c(oc4ccccc43)c(=O)n2-c2ccccc2)c1`: the inhibition was -0.496% (inactive). As to `COc1ccccc1N1CC(O)=C(c2nc3ccccc3s2)C1=N`, the inhibition was -8.72% (inactive). Consider `O=C(Nc1nnc(C2CC2)s1)c1ccccn1`, for which the inhibition was 20.9% (inactive). Regarding `CCCCCc1ccc(-c2ccc(C(=O)O)cc2)nc1`, the inhibition is 92.4% (active). In the case of `C=CCOc1ccc(/C=C2\SC(=S)N(CCC(=O)O)C2=O)cc1`, the inhibition was 97.6% (active). Turning to `CC(C)NC(=O)/C(C#N)=C\c1ccc(N(C)C)c(Br)c1`, the inhibition is -4.03% (inactive). For `O=S(=O)(c1cccs1)N1CCc2ccccc2C1` the value was -2.48% (inactive); for `O=C(NCCOc1ccccc1F)Nc1ccc(Br)cc1`, -3.32% (inactive); for `S=c1[nH]nc(-c2cc(-c3ccccc3)n[nH]2)n1/N=C/c1c2ccccc2cc2ccccc12`, -9.93% (inactive). Take `Cc1nc(COc2cc3oc(=O)cc(C)c3cc2Cl)cs1`: the inhibition is -13.3% (inactive). `N/C(=N\OC(=O)c1ccc([N+](=O)[O-])cc1)c1ccccn1`: the inhibition is 89.6% (active). As for `COc1ccc(-c2sc3ccccc3c2-c2ccc(OCCN3CCOCC3)cc2)cc1`, the inhibition is 8% (inactive). Turning to `CCN1CC=C2C(C#N)=C(N)C(C#N)(C#N)[C@H](c3ccoc3)[C@H]2C1`, the inhibition was 50.7% (active).

As to `COc1ccc(NC(=O)CNc2cc(S(=O)(=O)N3CCOCC3)ccc2N2CCOCC2)c(OC)c1`, the inhibition was 7.93% (inactive). The value for `CCOc1ccc(-c2nnc(-c3ccco3)o2)cc1` was 73.3% (active); that for `Cc1ccc(N(Cc2ccccc2O)C(=O)c2ccccc2F)cc1` was 9.54% (inactive). As to `COc1ccc(C(=O)Nc2ccccc2C(=O)N2CCN(c3ccccc3)CC2)cc1`, the inhibition is 0.756% (inactive). For `CCOC(=O)c1sc(NC(=O)c2sc(C)nc2C)nc1C`, the inhibition is 13.7% (inactive). As to `CC1(C)CCSC(/C=C/c2ccccc2)=N1`, the inhibition was -3.81% (inactive).

In the case of `NC(=O)CC[C@@H]1NC(=O)[C@@H]2CCCN2C(=O)c2cc([N+](=O)[O-])cc(F)c2NCCC[C@@H](C(N)=O)NC1=O`, the inhibition was -2.54% (inactive).

With `COc1cccc(C(=O)Nc2nc3ccc(S(C)(=O)=O)cc3s2)c1`, the inhibition was 82.5% (active). Regarding `COc1ccc(C(=O)COC(=O)c2ccc([N+](=O)[O-])s2)cc1OC`, the inhibition is 61.6% (active). In the case of `O=c1[nH]c(CN2CCOCC2)nc2scc(-c3ccccc3)c12`, the inhibition was 1.83% (inactive). `c1ccc(Nc2nc(-c3ccncc3)cs2)nc1`: the inhibition was 80.4% (active).

As usually defined, the inhibition is the drop in the measured response relative to a control, in per cent.
